# Rows were chosen to be rich in hits. Some 2.8% of all compounds tested hit in one or more screens of this group.
# MBNL1-CUG inh = inhibitors of human MBNL1 binding to CUG repeat RNA. Q9NR56. 280,000 tested, 0.036% active. TR-FRET MBNL1-His/biotin-(CUG)12 binding, 665/545 ratio. Potency, µM (top dose mostly 57.5 µM), without a hit: top-dose activity change, negative = inhibition, usual class: inhibitors. AID 2675; active means well fitted inhibition curve with a large enough effect in the signal ratio, with a control signal flat, not every such curve was filed as active; inconclusive means small, poorly fitted or top-dose-only effect, or effect the other way, or a change in a side signal; inactive means no such curve, though single readings can be large or run the other way; the % refers to the signal ratio; further: potency means the concentration at half of the fitted maximal effect; on the % scale 0 is the no-effect control and ±100 the full control effect
# Target sequence (Q9NR56 whole entry, looked up): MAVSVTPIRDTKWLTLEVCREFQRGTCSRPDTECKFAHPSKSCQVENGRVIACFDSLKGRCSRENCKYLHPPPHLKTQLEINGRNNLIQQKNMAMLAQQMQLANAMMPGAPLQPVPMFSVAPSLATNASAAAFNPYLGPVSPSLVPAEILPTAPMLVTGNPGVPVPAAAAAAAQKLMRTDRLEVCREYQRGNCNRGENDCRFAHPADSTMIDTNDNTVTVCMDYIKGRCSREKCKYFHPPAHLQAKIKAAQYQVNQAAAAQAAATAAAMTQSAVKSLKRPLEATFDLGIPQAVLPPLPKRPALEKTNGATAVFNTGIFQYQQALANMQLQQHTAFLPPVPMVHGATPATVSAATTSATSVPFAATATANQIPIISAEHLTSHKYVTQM
#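 Compounds (final 92 nM to 58 uM) are added to His-tagged MBNL1 and biotin-(CUG)12, then terbium anti-His antibody and streptavidin-XL665 (5 nM final). After 60 min at room temperature, the 665/545 nm ratio is read.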
# CBFb-RUNX1 inh = CBF-beta/RUNX1 interaction disruption | Q01196+Q13951 | AlphaScreen CBFb-His/RUNX1-biotin binding, biochemical | Potency, µM (highest dose often 59.8 µM), inactives show at the top dose activity, negative = inhibition, actives largely listed as inhibitors | 230,000 tested, under 10 active; further: % of control where 0% means no effect
#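 AlphaScreen proximity signal reports loss of binding between His-tagged CBF-beta and biotin-labelled RUNX1, each at 30 nM. Proteins are pre-associated for 20 minutes, compounds added for 15 minutes, then beads for 90 minutes, all at ambient temperature.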
# D3 antag = D3 dopamine receptor (human) antagonism. max response, negative = inhibition, %. 360,000 tested, 2.5% active. P35462. AID 652054. D3R cells, DiscoveRx beta-arrestin luminescence, antagonist mode; stronger effect = lower value; in the data active means max response below about -50%; inconclusive means no clear call, values can overlap the other calls; further: on the % scale 0 is the no-effect control and ±100 the full control effect
#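 Cells plated overnight at 1500 cells/well, then exposed to library compounds with dopamine controls for 90 minutes at 37 degrees C. DiscoveRx reagent added for 30–60 minutes at room temperature; luminescence read, quantitative HTS format.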
# PTHR1 ag = PTHR1 (human) receptor agonism; Q03431; Potency, µM (highest dose often 115 µM), for the others: at the highest dose activation, hits mostly activators; 410,000 tested, 0.075% active; AID 743266; HEK293 GP2 PTHR1 cells, GloSensor cAMP luminescence, 1 h; further: potency means the concentration at half of the fitted maximal effect; nearly all actives have a fitted effect of over 55% in size
#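 HEK-293-derived GP2 cells expressing PTHR1 and a GloSensor cAMP reporter, 3,000/well, plated overnight, given luciferin plus IBMX (each 0.5 mM as added) for 1 h at 37 °C, then compound for 1 h at 37 °C. Luminescence was read after 15 min at room temperature.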
# a7 integrin act = integrin-mediated muscular dystrophy alleviation activation | alpha7betagal myoblasts, beta-gal FDG fluorescence, 48 h | Potency, µM (titrated, usually from 38.3 µM), for the others: at the highest dose activation, actives largely listed as activators | 350,000 tested, 0.064% active | AID 624291;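 further: potency means the concentration at half of the fitted maximal effect; 100% = response of the positive control SU9516; nearly all actives have a fitted effect of over 60% in size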
#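 Alpha7betagal+/- myoblasts (passage 13) were plated 16-24 hr, then exposed to compounds (1:260 dilution of DMSO stock) for 48 hours at 37C. After MPER lysis, β-galactosidase reporter activity was read as FDG fluorescence (ex 480/em 540) after 30 minutes.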
# DRD3 agonist = activates the human D3 dopamine receptor; D3R DiscoveRx beta-arrestin cells, luminescence, 90 min; max activation, %; 410,000 tested, 0.58% active; in the data active means max activation above about 30%; further: 0% is about no effect
#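 Cells at 1500/well, incubated overnight, then treated with pinned compounds (dopamine as control) for 90 min at 37 degrees C. DiscoveRx reagent added for 30 - 60 minutes at room temperature; luminescence read.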
# An asterisk follows results filed as active; i = inactive; ? = inconclusive; . = no result given; ! = not active in a repeat; [ ] = dose if it differs, or a comment. Unless noted, the call rests on the fitted dose curve; in most records, active means well fitted curve in the direction sought with a large enough effect; inconclusive means small, poorly fitted or top-dose-only effect, or another doubt; inactive means no such curve, though single readings can be large; an effect the other way counts as inactive or inconclusive.
SMILES,MBNL1-CUG inh,CBFb-RUNX1 inh,D3 antag,PTHR1 ag,a7 integrin act,DRD3 agonist
CCCCCn1c(=O)[nH]c2cc(C(=O)N3CCN(c4cccc(Cl)c4)CC3)ccc2c1=O,.,.,.,-14.2%,.,13.5
COC(=O)c1ccccc1NC(=O)c1c(NC(=O)c2ccco2)sc2c1CCC(C(C)(C)C)C2 (stereo not drawn),.,.,.,-19.8%,.,-14.9
NNC(=O)c1ccc(Cn2cccn2)o1,1.3%,1.9%,-12.9,-4.9%,-4.9%,-12.1
O=C(CN1C(=O)CSc2ccc(S(=O)(=O)N3CCOCC3)cc21)NCCCN1CCc2ccccc2C1,-17.7%,1.1%,-61.7*,i,-30.9%,-10.6
Cc1ccc(-n2ncc3c(NCCCN4CCOCC4)ncnc32)cc1,.,.,.,6.6%,.,-14.7
COc1ccc(C(NC(=O)CN2CCCCCC2)c2ccc(OC)cc2)cc1,-6.6%,.,-52.5*,i,-16.8%,-28.5
CN(C(=O)OCc1ccccc1)C(CC(N)=O)C(=O)O (stereo not drawn),-17.2%,1.5%,-98.7*,-0.4%[57.5 µM],1.9%,-12.4
COc1cc2oc(=O)cc(CN3CCN(C(C)=O)CC3)c2cc1Cl,.,.,-23.7,-13.3%,.,-5.6
COc1ccc2cc([C@H](C)CO)ccc2c1,.,.,.,.,.,-2.2
Cc1cccnc1NC(=O)CSc1ccc2c(c1)OCCO2,.,.,4.9,i,16.6%,0.7
COc1ccc(C(NC(=O)C2CCN(CCOc3ccccc3)CC2)c2ccccn2)cc1 (stereo not drawn),.,.,?,-19.0%,.,4.5
Clc1ccc(C2CC(c3ccccc3)Nc3ncnn32)cc1 (stereo not drawn),-4.1%,4.0%,-22.2,-24.2%,-4.7%,-6.8
CCOC(=O)c1c(C2COc3ccccc3O2)csc1NC(=O)c1ccccc1 (stereo not drawn),-3.1%,4.2%,-7.8,i,-26.2%,33.2*
O=C(Cc1cccc2ccccc12)N/N=C/c1ccc2cccc(O)c2n1,4.1%,2.5%,-56.5*,-40.4%,-51.4%,-26.4
CCC(C)N(C(=O)COC(=O)c1ccccc1SCC(=O)N1CCCC1)C1CCS(=O)(=O)C1 (stereo not drawn),-5.1%,.,0.2,-23.4%,7.0%,-3.5
CCOC(=O)CSC1=C(C#N)C(=O)NC(c2ccc(OC)c(OC)c2)S1 (stereo not drawn),0.2%,-1.7%,-66.8*,i,-44.5%,-1.2
CCc1cccc(C)c1NC(=O)c1cc(S(=O)(=O)N2CCOCC2)cn1C,.,.,.,-6.0%,.,1.1
O=C(Nc1ccc(C(=O)O)cc1)/C(=C\c1ccc([N+](=O)[O-])cc1)NC(=O)c1ccco1,.,.,-1.8,i,0.0%,-1.2
O=C(CCOc1ccccc1)N1CCN(c2ccc(O)cc2)CC1,-5.3%,-15.8%,2.1,i,-48.7%,10.9
Cc1ccc(S(=O)(=O)n2nc(OC(=O)c3c(-c4ccccc4Cl)noc3C)cc2N)cc1,3.8%,0.6%,-57.7*,-12.8%[57.5 µM],-36.4%,4.8
CNC(=S)N/N=C/c1ccc(C(C)C)cc1,.,.,-59.2*,-1.2%[57.5 µM],-52.4%,2.3
CCS(=O)(=O)c1nc(S(=O)(=O)c2ccc(C)cc2)c(NCCCN2CCOCC2)s1,-0.3%,.,-6.1,i,24.8%,-1.1
Cc1cccc(C)c1NC(=O)CSc1nnnn1-c1ccc(C(=O)O)cc1,-5.9%,8.3%,-79.1*,i,14.7%,2.2
COc1ccccc1[C@H]1C(c2ccc(F)cc2)=NN(c2ccccc2)[C@@H]1CO,.,?,28.1,i,4.7%,11.0
N#CCCN1CCN(Cc2cc(-c3ccccc3)ccc2O)CC1,-7.3%,-2.8%,-95.6*,15.8µM*,0.0%,-10.5
O=C(c1ccc(Br)s1)N1CCN(C/C=C/c2ccccc2)CC1,-1.1%,22.1%,-74.8*,i,-14.5%,-49.6
c1ccc2c(c1)OCC(CN1CCCCC1)O2 (stereo not drawn),.,.,.,.,.,-11.0

# Screening data: PubChem BioAssay, National Center for Advancing Translational Sciences (NCATS)
